# Methyltransferases: Primary Screen for Target Class Profiling of Small Molecule Inhibitors of Methyltransferases; purified enzyme, MTase-Glo SAH luminescence; hits give low values; calls only at 40 µM; hit rate 3.9% among 25,000; call rule not given here
#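 Each enzyme was reacted with SAM and its substrate, with compounds tested once at 40 uM; SAH formed was read by MTase-Glo luminescence.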
# * hit, by the source's call; i = inactive; + = active, no number; ! = not confirmed by another sample. The sample as a whole holds a higher share of hits than the screen did. On the % scale 0 is the no-effect control and ±100 the full control effect.
SMILES,Methyltransferases
Cn1c(=O)c2ccc(C(=O)NC3CCCC3)cc2n2c(SCC(=O)NC3CCCC3)nnc12,i
COc1ccccc1Nc1ncc2c(n1)CN(C(=O)c1cc3ccccc3n1C)CCN2,i
CC(C)N1Cc2cc(C(=O)NC3CCN(Cc4ccccc4)CC3)sc2C1,i
CCCn1c(=O)c2ccc(C(=O)NCC(C)C)cc2n2c(SCC(=O)Nc3ccc(C)cc3C)nnc12,i
CCOC(=O)c1cc2n(n1)CC(C)(C(=O)NC1CCCC1)N(Cc1ccc(Cl)cc1)C2=O (stereo not drawn),i
CCOC(=O)c1cc2n(n1)CC(C)(C(=O)NCc1ccc(C)cc1)N(c1cccc(Cl)c1C)C2=O (stereo not drawn),i
Cc1cc(C)cc(NC(=O)c2cc3n(n2)CC(C)(C(=O)NC2CCCCC2)N(C)C3=O)c1 (stereo not drawn),i
C=C1C(=O)OC2CC(C)C(CCC(C)O)=CCC12 (stereo not drawn),+
CCc1cccc(N2C(=O)c3c(C(=O)OC)ncn3CC2(C)C(=O)NC2CCCCCC2)c1 (stereo not drawn),i
O=C(NCCN1CCN(c2cccc3ccc(O)cc23)CC1)c1ccc(F)cc1,i
O=S(=O)(NCCc1ccccc1)c1ccc2[nH]c3c(c2c1)CCCC3,i
Cc1cccc(-c2nnc3n(CCc4ccccc4)c(=O)c4ccccc4n23)c1,+
O=C1NC(=O)c2c1c(-c1ccccc1)cc1[nH]c3ccc(O)cc3c21,+
CCc1ccc(CN2C(=O)c3cc4ccccc4n3CC2(C)C(=O)NCc2ccccc2OC)cc1 (stereo not drawn),i
C=CCNC(=O)c1cc2n(n1)CC(C)(C(=O)NCc1ccc(F)cc1)N(C)C2=O (stereo not drawn),i
CCOC(=O)c1cc2n(n1)CC(C)(C(=O)NC1CCCC1)N(Cc1ccc(OC)cc1)C2=O (stereo not drawn),i
C[C@@H](Oc1cc(-n2cnc3ccc(OC4CCN(C)CC4)cc32)sc1C(N)=O)c1ccccc1Cl,+
C=C1C(=O)OC2CC(C)=C(C(C)CCCO[C@@H]3O[C@H](CO)[C@@H](O)[C@H](O)[C@H]3O)C(O)C12 (stereo partly drawn),i
COCCN1C(=O)c2cc(-c3ccc(OC)cc3)nn2CC1(C)C(=O)NCc1ccccc1 (stereo not drawn),i
O=C(/C=C/c1ccc(O)c(O)c1)OCCc1ccccc1,i
O=C(CCc1nnc2n(Cc3ccc(Cl)cc3)c(=O)c3ccccc3n12)N1CCC(N2CCCCC2)CC1,+
COC[C@H]1C[C@@H](NC(=O)Nc2cccnc2)[C@H](O)[C@@H]1O,i
CCc1nc2cc(N3CCC(C(=O)NCc4cccnc4)CC3)cnc2nc1CC,i
OC[C@H](Cc1ccccc1)Nc1nc(Oc2ccc3c(c2)CCC3)nc2c1ncn2Cc1ccc(-c2ccccc2)cc1,+
CC1(C)CCC(C)(C)c2cc([C@@H](O)C(=O)Nc3ccc(C(=O)O)cc3F)ccc21,i
SMILES,Methyltransferases
Cc1ccc(NC(=O)CSc2nnc3n(CC(C)C)c(=O)c4ccc(C(=O)NC(C)C)cc4n23)cc1,i
CN(C)C/C=C/C(=O)Nc1cccc(C(=O)Nc2ccc(Nc3nccc(-c4cccnc4)n3)cc2)c1,+
CCc1cccc(NC(=O)Cn2nc3n(CC(C)C)c(=O)c4ccc(C(=O)NCC(C)C)cc4n3c2=O)c1,i
C=C1C(=O)O[C@H]2CC(=C)[C@H]3CC[C@@](C)(O)[C@@H]3CC12 (stereo partly drawn),+
Cc1ccc(CN2C(=O)c3ccc(-c4ccco4)n3CC2(C)C(=O)NC2CCCCC2)cc1 (stereo not drawn),i
Cc1ccccc1NC(=O)Cn1nc2n(CCC(C)C)c(=O)c3ccc(C(=O)NC(C)C)cc3n2c1=O,i
Oc1ccc(C2CNCc3sccc32)cc1O (stereo not drawn),+
O=C1c2cc3occc3n2CC(C(=O)NC2CCCCCCC2)(c2ccccc2)N1Cc1ccc(Cl)cc1 (stereo not drawn),i
CNC1CCC(N(Cc2cccc(-c3ccncc3)c2)C(=O)c2sc3ccccc3c2Cl)CC1 (stereo not drawn),+
CCCCCNc1nc2c(-c3ccc(F)cc3)nnn2c2ccccc12,i
O=c1c2ccccc2n2c(-c3ccccc3)nnc2n1Cc1ccc(F)cc1,i
COC(=O)c1ncn2c1C(=O)N(Cc1ccc(OC(C)C)cc1)C(C)(C(=O)NC1CCCCC1)C2 (stereo not drawn),i
CC(=O)N(C)C1(c2ccccc2)CCN(CCC[C@]2(c3ccc(Cl)c(Cl)c3)CCCN(C(=O)c3ccccc3)C2)CC1,+
COc1ccc(OC)c(S(=O)(=O)N2CCCC3(CC2)CNC(=O)O3)c1 (stereo not drawn),i
CC(C)c1cc2n(n1)CC(C)(C(=O)NC1CCCCCC1)N(Cc1cccc(F)c1)C2=O (stereo not drawn),i
CCc1cccc(NS(=O)(=O)c2cc3c(cc2C)n(C)c(=O)n3C)c1,i
CC1CCCCC1NC(=O)C1(C)Cn2c(ccc2-c2ccco2)C(=O)N1Cc1ccccn1 (stereo not drawn),i
COc1ccc(N2C(=O)c3cc(C(C)C)nn3CC2(C)C(=O)NC2CCCCCC2)cc1 (stereo not drawn),i
CCOCCCNC(=O)C1c2c(n(C)c3ccccc23)SCC(=O)N1c1ccc(C)c(Cl)c1 (stereo not drawn),i
NC(=Nc1ccc(CCNCc2cccc(Cl)c2)cc1)c1cccs1,+
COc1ccccc1NS(=O)(=O)c1cc2c(cc1Cl)n(C)c(=O)n2C,i
COc1c2cc(c(O[C@@H]3O[C@H](CO)[C@@H](O)[C@H](O)[C@H]3O)c1OC)CCCCC(O)CCc1ccc(O)c-2c1 (stereo partly drawn),+
CCCN1C(=O)c2cc3c(OC)ccc(OC)c3n2CC1(C)C(=O)NC1CCCC1 (stereo not drawn),i
O=c1[nH]c2ccc(S(=O)(=O)NCCC3=CCCCC3)cc2[nH]1,i
O=c1cc(O)cc(/C=C/c2ccc(O)c(O)c2)o1,+
SMILES,Methyltransferases
CCCn1c(=O)c2ccccc2n2c(=O)n(CC(=O)Nc3cc(F)ccc3F)nc12,i
CC1CCN(C(=O)Cn2c(=O)oc3cc(S(=O)(=O)N4CCCCC4C)ccc32)CC1 (stereo not drawn),i
O=C(CCc1nnc2n(CCc3ccccc3)c(=O)c3ccccc3n12)NCc1ccccc1Cl,i
Cc1noc(C)c1-c1cnc(Nc2ccc(F)c(Cl)c2)c2c1CCO2,i
COc1cccc(N2CCN(c3ccc4nnc(CCC(=O)N5CCN(c6ccc(F)cc6)CC5)n4n3)CC2)c1,i
CC1CCC(NC(=O)C2(C)Cn3c(ccc3-c3ccco3)C(=O)N2Cc2ccccc2F)CC1 (stereo not drawn),i
COc1ccc2cc3n(c2c1)CC(C)(C(=O)NC1CCCC1)N(Cc1ccc2c(c1)OCO2)C3=O (stereo not drawn),i
CCCn1c(=O)c2ccc(C(=O)NC(C)CC)cc2n2c(=O)n(CC(=O)c3ccc(F)cc3F)nc12 (stereo not drawn),i

# Screens deposited in PubChem by National Center for Advancing Translational Sciences (NCATS).
